Experimental data from PubChem BioAssay (NCI).
This is part of a sample that, as a whole, favours compounds with a hit. Of some 83,000 tested, about 20% had one in any assay.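 The endpoint reported here, percent growth, reads 100 for growth as untreated, 0 for no net growth and -100 for all cells dead.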 Unmarked numbers belong to inactive results. The source made the active and inactive calls. Rule for the calls: active = growth percent below 10; inactive = the rest.

tested on: MDA-MB-231 breast; test: NCI-60 one-dose screen, 48 h (100 = growth as untreated, 0 = no growth, -100 = all killed); details: 10 µM unless noted

SMILES | growth
[Cl][Hg][c]1cc[c]([Hg][Cl])o1 | 22.7%
NC(=S)c1cn(C2OC(CO)C(O)C2O)c2ncnc(N)c12 (stereo not given) | -9.11% (active)
COC(=O)CC[C@H](Cc1ccccc1)NC(=O)c1csc([C@@H](C[C@H](C(C)C)N(C)C(=O)[C@@H](NC(=O)[C@H]2CCCCN2C)C(C)C)OC(C)=O)n1 | 36.8%

tested on: RXF 393 renal; test: as above; details: 10 µM unless noted

SMILES | growth
O=C(CCl)c1ccc([N+](=O)[O-])o1 | -48.2% (active)
CCCCCSC1C2C(=O)C(Br)=CC13CCNc1c(O)c4c5c(c13)=[N+]2CCC=5C=N4 (stereo not given) | -28.5% (active)
COc1ccc(C/C(C)=C(\c2ccc(OCCN3CCOCC3)cc2)c2ccc(OC(=O)Cc3ccccc3)cc2)cc1 | -83.3% (active)
Cn1cc(-c2csc(-c3cn(CCCCN4CCCCC4)c4ccc(F)cc34)n2)c2cccnc21 | 26.8%
COc1ccc2c(c1)c(-c1nc(-c3cn(C)c4ncccc34)cs1)cn2CCCCN1CCCCC1 | -80.1% (active)
C[n+]1c(/C=C/c2ccc(N(CCCl)CCCl)cc2)sc2ccccc21 | 85.6%
C=CC[Se]C(=O)c1ccccc1OC(C)=O | -21% (active)
CC(=O)OC1CCC2C3CCC4=C/C(=N/OC(=O)c5ccc(N(CCCl)CCCl)cc5)CCC4(C)C3CC(C)C12 (stereo not given) | 67.9%
CCCCCCCC[n+]1ccc2ccccc2c1 | 97.4%
Cn1cccc1C1CC(=O)N(CCC[Se]C#N)C1=O (stereo not given) | -48.7% (active)
C[Se]C(=O)c1ccccc1OC(C)=O | 11.7%
O=C1Nc2ccccc2C2c3cccn3-c3ccccc3CN12 (stereo not given) | 59.8%
